# In the supplement of paper PMC6555819:
# Key:
# Assay in all cases: PBM binding z-score (relative to random genomic background probes); higher = stronger binding; sequences stand for … in GC…GCGATTGACAGCGTAGAATGAAGG
# [1] = system: FXR:RXRa (NR concentration 270 nM, RXRa partner concentration 90 nM)
# Outline: (§1)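 Binding buffer was PBS pH 7.4 with 2% milk, 0.02% Triton X-100, 1 mM DTT, 0.2 mg/mL BSA and 0.4 mg/ml salmon testes DNA. In it, ligand-free nuclear receptor dimers were incubated 1 h on custom Agilent 4×180K protein-binding microarrays carrying double-stranded probes. Antibodies against each partner (one per run) detected binding, and z-scores were calculated against random background probes after regression normalization of scanned fluorescence.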
# [2] = system: LXRa:RXRa (NR concentration 270 nM, RXRa partner concentration 90 nM)
# Outline: as §1
# [3] = system: LXRa homodimer (NR concentration 270 nM)
# Outline: as §1
# [4] = system: LXRb:RXRa (NR concentration 270 nM, RXRa partner concentration 90 nM)
# Outline: as §1
# [5] = system: LXRb homodimer (NR concentration 270 nM)
# Outline: as §1
# [6] = system: PPARa:RXRa (NR concentration 270 nM, RXRa partner concentration 90 nM)
# Outline: as §1
# [7] = system: PPARg:RXRa (NR concentration 180 nM, RXRa partner concentration 90 nM)
# Outline: as §1
# [8] = system: PPARg:RXRa 270nM:90nM, anti-RXR (NR concentration 270 nM, RXRa partner concentration 90 nM)
# Outline: as §1
# [9] = system: PPARg:RXRa 30nM:10nM, anti-RXR (NR concentration 30 nM, RXRa partner concentration 10 nM)
# Outline: as §1
# [10] = system: PPARg:RXRa 90nM:30nM, anti-RXR (NR concentration 90 nM, RXRa partner concentration 30 nM)
# Outline: as §1
Sequence,PBM binding z-score [1],PBM binding z-score [2],PBM binding z-score [3],PBM binding z-score [4],PBM binding z-score [5],PBM binding z-score [6],PBM binding z-score [7],PBM binding z-score [8],PBM binding z-score [9],PBM binding z-score [10]
TAGCCTAGGCCATTCAGGGGCCAGTATAGAAAGC,-0.487,-0.796,-0.549,-0.624,-0.52,-0.185,0.0353,-0.377,-0.468,-0.511
CGTCCAAGGTCAGCAGGTCAGGGAAAGCGACGTG,5.75,3.75,0.358,3.11,-0.252,4.79,4.23,4.7,1.38,3.21
GCTATTGGTTGAAAGGGCAACCGAATGATTCTCG,0.353,0.664,-0.156,0.954,-0.225,2.36,2.29,4.34,1.94,4.37
GCTGCTAGGTCACCTGATGGTCAGCTAAAGCTCG,3.25,2.4,-0.338,1.66,-0.22,3.22,2.21,2.86,0.569,1.95
TCTGCTAGGTCAAAGATGGTCAGCTAATCTGCTA,3.55,3.06,0.0702,2.07,0.0441,3.73,3.32,4.37,2.61,3.76
CCCAGCAGGCCAATCTGGGTCACTCAAGGCTTGA,0.369,1.43,-0.513,0.944,-1.13,3.19,1.76,2.13,-0.161,1.13
TGACCAAGGTGAAAGGTCGTTGATGCACGCCTTG,3.6,2.98,0.293,2.62,-0.814,5.24,8.5,7.41,6.27,7.51
ACTCGGAGGACAAAGGTTAGAGCTACGCCAGTGA,0.928,1.08,0.0666,0.618,-0.716,2.93,4.75,5.11,3.29,5.35
GGAACGAGGGCAAAGTTGAGAGCATCTGTCGACG,1.68,1.11,-0.49,1.03,-0.383,4.56,8.2,7.84,7.2,8.99
TCTACTAGGTCAGTTGGTCAGCTAACGAGCTGCC,1.67,1.12,-0.0574,0.857,1.06,2.61,4.64,4.2,3.87,4.08
CCGACTGGGGCGAGGTTACCATAACGCACAGCCA,0.344,0.809,-0.212,0.84,-0.662,1.49,1.16,1.05,-0.243,0.417
TCTTGTAGATCAAGCAGGTTAAGACAGCCTGAGT,0.233,0.271,-0.132,0.33,-0.3,0.76,0.0477,1.3,2.29,1.76
CCTCGCAGGACAACAGGAGGTCAGAGCTGCCAGA,0.787,1.63,1.92,1.05,-0.469,1.73,0.326,-0.0198,-0.833,-0.445
GCGACTGGGGCTTCAGCAGGTTACCATAACTTAA,-0.296,-0.21,-0.373,0.63,-0.572,0.478,-0.166,-0.624,-0.435,-0.762
CCTCGGAGGACAACAGGAGGTCAGAGCTGCCAGA,1.12,2.26,1.95,1.36,-0.474,1.99,0.527,0.477,-0.553,0.529
TGAATGAGGTTATAAGTTCAGGGAACGTTGCAAA,2.81,2.69,0.29,1.88,-0.136,3.66,2.09,3.38,1.55,2.71
GAATATAGGTAATACAAGGTGAAAGTCCGATTGT,1.61,2.61,0.76,1.01,0.0272,2.77,3.39,3,0.987,2
TCTTGTAGATCAATCGAGGTTAAGAAAGTGCGCT,1.32,3.01,0.075,1.49,0.176,1.73,-0.311,1.51,2.7,2.4
GCTAGTTAGTCAGTAAAAGGTCACACACCGGTCG,3.12,4.12,4.46,3.91,0.32,4.56,3.96,5.48,3.89,5.04

Sequence,PBM binding z-score [1],PBM binding z-score [2],PBM binding z-score [3],PBM binding z-score [4],PBM binding z-score [5],PBM binding z-score [6],PBM binding z-score [7],PBM binding z-score [8],PBM binding z-score [9],PBM binding z-score [10]
TCATACAGGTAATACAGGTGAAAGTCGGCATCTA,0.813,1.42,0.615,1.31,0.285,1.88,0.982,2.34,3.85,3.1
ATCGAAAGGTCGAGGTGAGTCTAGAGAAAGGGAA,4.71,3.71,0.045,2.76,0.53,4.63,3.46,3.62,1.16,2.32
ACTAGCAGGCCAAGGGTCACTCCAGATTAGTCCG,2.22,2.79,0.477,2.39,-0.313,4,7.89,7.08,5.52,7.48
AGTCAAAGTTAACTAGGTAACGTAAGATTCAGCT,-0.192,0.0304,-0.49,-0.0459,-0.318,2.16,2.33,2.5,0.593,1.89
CCTACTGGGCCAAAAAGGTCATTGACGCCGATAA,3.87,4.62,2.87,4.33,0.108,4.61,3.21,4.25,1.8,3.54
GCTCCGAGGACAAGGTCAGAGCTTTGTCCGTAGA,1.79,1.33,-0.653,1.05,-1.37,2.23,0.168,1.15,-0.379,0.299
TCATATAGGGAAATGCTAGGTGAAAGTCCGATCT,1.31,0.732,0.053,0.609,-0.0156,0.83,0.563,2.3,3.82,2.91
ACTATTAGATGACTTAGGGCAACCGATACGACGC,0.344,0.353,0.702,0.165,1.14,0.0577,1.25,0.22,0.441,0.295
CGTCAAAGTTCAACTAAGGTAACGTCAAGCACGC,7.22,6.46,4.23,4.17,2.06,5.14,5.08,5.67,2.61,4.36
GCGACTGGGGCATCAGCAGGTTTCCATAACTTAA,-0.587,-0.452,-0.461,0.112,-0.629,0.353,0.32,0.386,-0.554,-0.228
AGACAAAGTTCACTAGGTAACGTAAGATTCAGCT,5.15,4.98,2.65,3.12,1.08,4.76,6,5.55,2.55,4.7
CCTTACGGGTCACTGACAGGTTATTGCATTTGGA,5.44,4.13,0.625,3.78,0.134,5.14,4.45,4.46,1.42,2.91
GCTAGTTGGTAAGTAAAAGGTCACACACCGGTCG,2.63,4.22,4.45,3.94,0.812,4.58,4.49,6.32,4.94,6.92
AGAATGAGGTTAAGATCATGGAAACAGAATACAT,2.01,1.71,-0.0716,1.88,-0.112,3.44,2.5,2.38,0.804,1.82
GCGACTGGGGCACCAGCAGGTTACCATAACTTAA,-0.545,-0.382,-0.495,0.0821,-1.41,1.05,1.55,1.44,-0.582,0.564
GCTGCTAGATCAGGTTGGTCAGCTAACGGGTACG,-0.615,-0.876,-0.323,-0.953,-0.822,-1.19,-0.285,-1.02,-0.624,-0.926
CCTTACGGGTCACGAGGTTATCGCACGACGAGCG,6.89,4.91,0.648,4.02,0.0453,5.78,7.31,6.79,3.29,5.64
CCGACTGCGGCAGAAAGGTTACCATACCATCCGG,0.417,0.665,-0.0134,1.08,-0.692,1.85,1.33,2.53,0.645,2.19
CCTACTGAGCCATCAGGTCATTGATATCAACGTT,1.58,1.47,2.08,2.26,0.649,1.79,0.302,0.843,0.137,0.472
